Results filed as inconclusive are left out. Active and inactive are the calls of the source. Calls follow the shape of the dose curve; as a rule, active = well fitted cell-killing curve with a large enough effect; inconclusive = small, poorly fitted or top-dose-only effect; inactive = flat fitted curve, though single readings scatter.
Assay: DAPI mCherry counterscreen qHTS for Zika virus inhibitors; also: nearly all actives have a fitted effect of over 55% in size
Details: Vero cells, DAPI nuclear count cytotoxicity, imaging 48-72 h, infected with Zika reporter virus, MOI 1; series mostly up to 32.6 µM
How it was run: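 Vero cells (5,000/well), plated overnight, given compounds then recombinant ZIKV-mCherry at MOI 1 for 48-72 hrs at 37 degrees C; PFA-fixed, Hoechst-stained and imaged; nuclei counted and mCherry-positive cells scored as percent infection.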
Potency is read from the fitted curve at half-maximal effect.

Row | Structure (SMILES) | Potency
1 | O=C(O)Cn1nnc(-c2ccc(OCc3cccc(C(F)(F)F)c3)cc2)n1 | inactive
2 | Nc1cc(N)c(N=Nc2ccc(S(=O)(=O)Nc3nccs3)cc2)cc1N=Nc1ccc(S(=O)(=O)Nc2nccs2)cc1 | inactive
3 | COc1cc(Nc2nc3ccccc3nc2NS(=O)(=O)c2cccc(NC(=O)c3ccc(C)c(OC)c3)c2)cc(OC)c1 | 4.47 µM (active)
4 | CCOC(=O)c1ccc(N2C(=O)c3n[nH]c(-c4cccs4)c3C2c2ccc(C(C)(C)C)cc2)cc1 (stereo not drawn) | 10 µM (active)
5 | CC(C)=CCOc1ccc(/C=C/C(=O)c2ccc(OCC=C(C)C)cc2OCC(=O)O)cc1 | 25.1 µM (active)
6 | CC(C)c1cc(C(C)C)c(CC(=O)NS(=O)(=O)Oc2c(C(C)C)cccc2C(C)C)c(C(C)C)c1 | 10 µM (active)
7 | CC(C)(C)c1ccc(S(=O)(=O)Nc2ccc(O)c(Sc3nc4ccccc4s3)c2)cc1 | 14.1 µM (active)
8 | Cc1c(NS(=O)(=O)c2ccccc2)cc(C(C)C)c(O)c1S(=O)(=O)c1ccc(Cl)cc1 | 28.2 µM (active)
9 | Cc1cc(C)c2c(c1)C(N(Cc1cc(C(F)(F)F)cc(C(F)(F)F)c1)c1nnn(C)n1)CCCN2CC1CCC(C(=O)O)CC1 (stereo not drawn) | 35.5 µM (active)
10 | COc1c2occc2cc2ccc(=O)oc12 | inactive
11 | CCCCCCOc1cc2c(cc1N(C)c1ncc(C(=O)O)cn1)C(C)(C)CCC2(C)C | 22.4 µM (active)
12 | O=C(O)c1cc(O)c2cccc(O)c2c1O[C@@H]1O[C@H](CO)[C@@H](O)[C@H](O)[C@H]1O | inactive
13 | O=C(Nc1cccc2c(=O)cc(-c3nn[nH]n3)oc12)c1ccc(OCCCCc2ccccc2)cc1 | 35.5 µM (active)

— PubChem BioAssay AID1347156 (National Center for Advancing Translational Sciences (NCATS), 2019)
